Data reported in PubChem BioAssay (NCI).
Compounds without any hit were thinned out: in the full panel of roughly 83,000, 20% have a hit.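 For each line, cells grew in 96-well plates with the test compound present at a single concentration for 48 hours.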 Unmarked numbers belong to inactive results. Active and inactive are the calls of the source.

The compounds below were run on EKVX NSCLC (assay: NCI-60 one-dose screen, 48 h (100 = growth as untreated, 0 = no growth, -100 = all killed)). Conditions: 10 µM.
Experimental: Growth inhibition of the EKVX human Non-Small Cell Lung tumor cell line is measured as a screen for anti-cancer activity. Cells are grown in 96 well plates and exposed to the test compound for 48 hours. Compounds are tested at a single concentration, which is 10^-5 M for most compounds. The reported endpoint is percent growth (GI% or GIPRCNT), where numbers from 0 - 100% represent growth inhibition, and numbers from -100% - 0 represent cell death. For example, a value of 40 represents 60% growth inhibition. A value of 0 means no net growth occurred over the course of the experiment. A value of -40 indicates 40% of cells at the beginning of the experiment died by the end of the experiment. A value of -100 means all cells are dead at the end of the experiment.
NCI-60 Human Tumor Cell Lines Screen was performed using the standard one-dose NCI protocol, which is described in more detail at https://dtp.cancer.gov/discovery_development/nci-60/default.htm.
Compounds with GIPRCNT values below 10 were considered active. Activity score was based on GIPRCNT using the following formula: […]
Score is 0 for GIPRCNT values of 100 or above, 50 for GIPRCNT values of 0, and 100 for GIPRCNT values of -100.

| Compound | growth |
| --- | --- |
| COc1ccc2cc([C@H](C)C(=O)[Se]CCC#N)ccc2c1 | -83.7% (active) |
| CC(=O)Oc1ccccc1C(=O)NC([Se])=NC1CCCCC1 | -59% (active) |
| COc1cc2cc(C(=O)N3C[C@@H](CCl)c4c3cc(OC(=O)N3CCN(C)[C@@H]5CSSC[C@H]53)c3ccccc43)[nH]c2c(OC)c1OC | -86.3% (active) |
| CC12OOC(C)(OO1)C2CCC(=O)NCCCNc1ccnc2cc(Cl)ccc12 (stereo not given) | 85.6% |
| O=C(/C=C/c1ccc(Cl)cc1)c1nc2ccccc2n1Cc1ccc(F)cc1 | 20.4% |
| O=C(/C=C/c1ccc(Cl)cc1Cl)c1nc2ccccc2n1Cc1ccc(Br)cc1 | 61.6% |
| CC(=O)Oc1ccccc1C(=O)[Se]C(=NC(C)C)NC(C)C | -94% (active) |
| C[C@H]1[C@H](OC(=O)CCC(=O)Nc2cnccn2)O[C@@H]2OC3(C)CC[C@H]4[C@H](C)CC[C@@H]1[C@@]24OO3 | 38.4% |
| CC1=C(CCC=O)C2=C(C)C3(CC3)[C@@](C)(O)C(=O)C2=C1 | -81.6% (active) |
| O=C(/C=C/c1ccccc1)c1nc2ccccc2n1Cc1ccc(F)cc1 | -60.5% (active) |
| O=C(/C=C/c1ccc(Br)cc1)c1nc2ccccc2n1Cc1ccc(Br)cc1 | 1.19% (active) |
| CCOP(=O)(CC(F)(F)C(F)(F)F)OCC | 89.5% |
| COC(=O)C[C@](O)(CCC(C)C)C(=O)O[C@H]1C(OC)=C[C@@]23CCCN2CCc2cc4c(cc2[C@@H]13)OCO4 | -16.2% (active) |
| C[C@H]1[C@@H](CC(=O)N[C@@H](Cc2coc3ccccc23)B(O)O)O[C@@H]2OC3(C)CC[C@H]4[C@H](C)CC[C@@H]1[C@@]24OO3 | 7.62% (active) |
| O=C(NC([Se])=NC1CCCCC1)c1ccccc1 | 19% |
| COc1cc2cc(C(=O)N3C[C@@H](CCl)c4c3cc(OC(=O)N3CCN(C)[C@@H]5CSSC[C@@H]53)c3ccccc43)[nH]c2c(OC)c1OC | -56.1% (active) |
| C[C@H]1[C@H](OC(=O)CCC(=O)N(CCCc2cn(-c3ccc([N+](=O)[O-])cc3)nn2)CCNc2ccnc3cc(Cl)ccc23)O[C@@H]2OC3(C)CC[C@H]4[C@H](C)CC[C@@H]1[C@@]24OO3 | 46.8% |
| COc1cc(OC)c(/C=C/C(=O)c2nc3ccccc3n2Cc2ccc(F)cc2)c(OC)c1 | 73.5% |
| CC(C)C[C@H](NC(=O)CNC(=O)C[C@H]1O[C@@H]2OC3(C)CC[C@H]4[C@H](C)CC[C@@H]([C@H]1C)[C@@]24OO3)B(O)O | 26.7% |
| COC(=O)C[C@](O)(CCCC(C)C)C(=O)O[C@H]1C(OC)=C[C@@]23CCCN2CCc2cc4c(cc2[C@@H]13)OCO4 | 14.2% |

| Compound | growth |
| --- | --- |
| COc1cc(OC)c(S(=O)(=O)N(CCCl)CCCl)cc1C(=O)/C=C/c1ccc(C)cc1 | 89.5% |
| C#CC[Se]C(=O)c1ccc(C(=O)[Se]CC#C)s1 | 48.4% |
| CC(C)N=C([Se])NC(=O)c1cccs1 | 14.7% |
| COCCOCCOCCOc1ccc(-n2cc(-c3ccc(O[C@H]4O[C@@H]5OC6(C)CC[C@H]7[C@H](C)CC[C@@H]([C@H]4C)[C@@]57OO6)cc3)nn2)cc1 | 26.7% |
| O=C(NCCCCC(c1ccc(F)cc1)c1ccc(F)cc1)Nc1ccc([N+](=O)[O-])c(C(F)(F)F)c1 | 4.51% (active) |
| O=C(/C=C/c1ccccc1)c1nc2ccccc2n1Cc1ccc(Br)cc1 | -89.2% (active) |
| O=C(/C=C/c1ccc(Cl)cc1Cl)c1nc2ccccc2n1Cc1ccc(F)cc1 | 35.6% |
| N#C[Se]CC(=O)Nc1cccc(C(F)(F)F)c1 | -94.5% (active) |
| CC[C@]12C=CCN3CC[C@@]4(c5ccc(OC)cc5N(C)[C@H]4[C@@](O)(C(=O)OC)[C@@H]1OC(=O)CCCC[P+](c1ccc(OC)cc1)(c1ccc(OC)cc1)c1ccc(OC)cc1)[C@@H]32 | -59.7% (active) |
| C=CCN=C([Se])NC(=O)c1ccc2c(c1)OCO2 | 73.5% |
| O=C(NC([Se])=NC1CCCCC1)c1ccc2c(c1)OCO2 | 56.8% |
| CC(=C\C(=O)Oc1ccc2c3c1OC1C(O)CCC4(O)C(C2)N(CC2CCC2)CCC314)/C=C1\CCCc2ccccc21 (stereo not given) | 49.7% |
| C[C@H]1[C@H](OC(=O)CCC(=O)N(CCCc2cn(-c3ccc(C#N)cc3)nn2)CCNc2ccnc3cc(Cl)ccc23)O[C@@H]2OC3(C)CC[C@H]4[C@H](C)CC[C@@H]1[C@@]24OO3 | 53% |
| CC[C@]12C=CCN3CC[C@@]4(c5ccc(OC)cc5N(C)[C@H]4[C@@](O)(C(=O)OC)[C@@H]1OC(=O)CCCC[P+](c1ccc(C)cc1)(c1ccc(C)cc1)c1ccc(C)cc1)[C@@H]32 | -93.8% (active) |
| CC12CCC3(CCC(=O)NCCCNc4ccnc5cc(Cl)ccc45)[C@@](C)(OO[C@]3(C)O1)O2 | 4.65% (active) |
| COC(=O)CCn1c(-c2ccc(-n3cc(-c4ccc(O[C@H]5O[C@@H]6OC7(C)CC[C@H]8[C@H](C)CC[C@@H]([C@H]5C)[C@@]68OO7)cc4)nn3)cc2)nc2ccccc21 | 23.5% |
| CC1=C2C(=C[C@@](C)(COP(=O)(Oc3ccccc3)Oc3ccccc3)[C@@H]2O)C(=O)[C@@](C)(O)C12CC2 | -52.5% (active) |
| CC[C@]12C=CCN3CC[C@@]4(c5ccc(OC)cc5N(C)[C@H]4[C@@](O)(C(=O)OC)[C@@H]1OC(=O)CCC[P+](c1ccc(F)cc1)(c1ccc(F)cc1)c1ccc(F)cc1)[C@@H]32 | 58.1% |
| CC(C)N=C([Se])NC(=O)c1ccccc1 | -56.8% (active) |
| C=CC[Se]C(=O)c1cncc(C(=O)[Se]CC=C)c1 | -97.9% (active) |
